Laboratory results: PMC7862700, “An all-to-all approach to the identification of sequence-specific readers for epigenetic DNA modifications on cytosine”

Experiments:
Assay in all cases: DAPPL (digital affinity profiling via proximity ligation, sequencing); 10 mM Tris-HCl pH 7.5, 50 mM NaCl, 1 mM DTT, 4% glycerol, room temperature, 30 min; GST-TFs on glutathione beads, 16-mer random dsDNA library, 0.1% formaldehyde crosslink after washing; high values mean tight binding
Settings in all cases: protein: recombinant; tags: N-terminal GST; dsDNA, one strand shown
[1] = target: T1, ERF (Homo sapiens, UniProt P50548 1-548)
T1 sequence: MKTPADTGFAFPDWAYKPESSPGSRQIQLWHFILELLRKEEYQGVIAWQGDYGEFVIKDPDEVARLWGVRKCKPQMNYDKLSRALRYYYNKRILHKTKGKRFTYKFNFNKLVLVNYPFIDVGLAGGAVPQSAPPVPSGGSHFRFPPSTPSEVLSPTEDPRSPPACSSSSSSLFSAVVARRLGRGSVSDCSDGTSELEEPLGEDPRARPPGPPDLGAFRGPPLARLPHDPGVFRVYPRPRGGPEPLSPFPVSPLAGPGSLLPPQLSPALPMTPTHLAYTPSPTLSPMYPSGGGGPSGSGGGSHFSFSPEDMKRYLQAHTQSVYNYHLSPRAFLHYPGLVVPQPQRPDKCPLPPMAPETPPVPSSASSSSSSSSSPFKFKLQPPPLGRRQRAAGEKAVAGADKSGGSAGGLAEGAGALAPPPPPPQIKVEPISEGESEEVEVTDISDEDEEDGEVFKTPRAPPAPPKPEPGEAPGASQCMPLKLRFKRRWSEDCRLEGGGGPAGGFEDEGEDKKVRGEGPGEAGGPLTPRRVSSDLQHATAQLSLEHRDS
Summary of the method: (§1)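 Sequencing on an Illumina NextSeq500 followed washing, crosslinking with 0.1% formaldehyde, proximity ligation (BsaI/T4 ligase, 1 h, 37 °C) and PCR amplification of pools that had been incubated for 30 min at room temperature with 200 nmole of a random double-stranded 16-mer DNA library in Tris/NaCl/DTT/glycerol buffer. Each pool held DNA-barcoded human transcription factors, expressed in yeast as GST fusions and captured on glutathione beads, plus a tag-only sample. Binding signal is a hexamer's read frequency for a factor divided by its frequency in the tag-only sample.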

[2] = target: T2, ETV3L (Homo sapiens, UniProt Q6ZN32 1-361)
T2 sequence: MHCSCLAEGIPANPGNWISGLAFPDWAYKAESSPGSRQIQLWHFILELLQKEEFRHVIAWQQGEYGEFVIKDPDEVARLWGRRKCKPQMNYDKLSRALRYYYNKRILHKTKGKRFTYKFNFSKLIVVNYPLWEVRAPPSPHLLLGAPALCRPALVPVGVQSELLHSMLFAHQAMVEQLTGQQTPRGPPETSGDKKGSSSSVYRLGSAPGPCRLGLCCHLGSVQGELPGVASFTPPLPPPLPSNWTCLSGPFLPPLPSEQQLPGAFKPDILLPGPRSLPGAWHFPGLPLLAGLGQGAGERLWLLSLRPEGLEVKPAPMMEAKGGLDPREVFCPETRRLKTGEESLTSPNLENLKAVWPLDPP
Summary of the method: as §1

[3] = target: T3, ETS2 (Homo sapiens, UniProt P15036 1-469)
T3 sequence: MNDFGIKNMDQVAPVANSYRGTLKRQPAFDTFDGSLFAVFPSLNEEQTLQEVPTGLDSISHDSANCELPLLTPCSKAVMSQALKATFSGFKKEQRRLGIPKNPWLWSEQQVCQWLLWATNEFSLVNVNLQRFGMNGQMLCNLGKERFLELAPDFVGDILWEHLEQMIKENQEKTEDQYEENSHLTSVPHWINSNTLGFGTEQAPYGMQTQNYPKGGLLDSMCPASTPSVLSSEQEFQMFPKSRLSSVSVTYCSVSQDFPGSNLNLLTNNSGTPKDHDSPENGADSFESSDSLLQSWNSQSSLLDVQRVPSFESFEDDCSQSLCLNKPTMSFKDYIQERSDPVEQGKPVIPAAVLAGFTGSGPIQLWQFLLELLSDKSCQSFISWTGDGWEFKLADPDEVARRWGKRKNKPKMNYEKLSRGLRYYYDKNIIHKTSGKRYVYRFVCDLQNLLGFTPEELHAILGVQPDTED
Summary of the method: as §1

[4] = target: T4, SPDEF (Homo sapiens, UniProt O95238 1-335)
T4 sequence: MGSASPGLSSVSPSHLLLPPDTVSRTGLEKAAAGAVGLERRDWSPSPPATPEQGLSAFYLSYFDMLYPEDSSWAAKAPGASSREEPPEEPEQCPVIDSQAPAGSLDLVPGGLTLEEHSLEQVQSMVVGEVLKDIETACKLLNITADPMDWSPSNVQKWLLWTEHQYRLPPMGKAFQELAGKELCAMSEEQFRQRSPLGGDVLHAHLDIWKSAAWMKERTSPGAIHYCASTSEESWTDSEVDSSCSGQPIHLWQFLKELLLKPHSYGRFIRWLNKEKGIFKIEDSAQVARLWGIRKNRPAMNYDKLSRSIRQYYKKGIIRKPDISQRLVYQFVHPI
Summary of the method: as §1

[5] = target: T5, ETV7 (Homo sapiens, UniProt Q9Y603 1-341)
T5 sequence: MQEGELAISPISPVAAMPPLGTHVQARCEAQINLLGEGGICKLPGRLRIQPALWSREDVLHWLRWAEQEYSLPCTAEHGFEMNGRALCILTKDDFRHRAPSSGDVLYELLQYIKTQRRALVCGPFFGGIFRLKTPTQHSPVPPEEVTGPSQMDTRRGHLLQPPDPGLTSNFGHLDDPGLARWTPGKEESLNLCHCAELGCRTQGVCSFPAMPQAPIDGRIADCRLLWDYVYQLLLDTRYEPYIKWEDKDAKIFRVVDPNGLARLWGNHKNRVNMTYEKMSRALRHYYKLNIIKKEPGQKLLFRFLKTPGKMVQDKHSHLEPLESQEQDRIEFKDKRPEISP
Summary of the method: as §1

[6] = target: T6, ELF5 (Homo sapiens, UniProt Q9UKW6-2 1-255)
T6 sequence: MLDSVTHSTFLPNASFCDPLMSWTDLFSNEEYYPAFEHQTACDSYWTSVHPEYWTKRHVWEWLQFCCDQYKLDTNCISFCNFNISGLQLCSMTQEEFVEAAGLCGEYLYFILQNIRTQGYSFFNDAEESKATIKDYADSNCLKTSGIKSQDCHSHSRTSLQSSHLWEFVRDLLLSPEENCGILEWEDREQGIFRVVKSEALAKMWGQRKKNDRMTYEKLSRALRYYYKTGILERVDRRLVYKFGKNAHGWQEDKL
Summary of the method: as §1

[7] = target: T7, ETV3 (Homo sapiens, UniProt P41162-2 1-143)
T7 sequence: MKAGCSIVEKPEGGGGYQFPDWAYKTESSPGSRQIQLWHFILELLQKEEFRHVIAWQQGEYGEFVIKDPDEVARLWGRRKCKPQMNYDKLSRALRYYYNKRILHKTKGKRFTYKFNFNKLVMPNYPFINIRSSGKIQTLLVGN
Summary of the method: as §1

[8] = target: ETV6 (Homo sapiens, UniProt P41212 1-452)
Chain of ETV6 (P41212 whole entry): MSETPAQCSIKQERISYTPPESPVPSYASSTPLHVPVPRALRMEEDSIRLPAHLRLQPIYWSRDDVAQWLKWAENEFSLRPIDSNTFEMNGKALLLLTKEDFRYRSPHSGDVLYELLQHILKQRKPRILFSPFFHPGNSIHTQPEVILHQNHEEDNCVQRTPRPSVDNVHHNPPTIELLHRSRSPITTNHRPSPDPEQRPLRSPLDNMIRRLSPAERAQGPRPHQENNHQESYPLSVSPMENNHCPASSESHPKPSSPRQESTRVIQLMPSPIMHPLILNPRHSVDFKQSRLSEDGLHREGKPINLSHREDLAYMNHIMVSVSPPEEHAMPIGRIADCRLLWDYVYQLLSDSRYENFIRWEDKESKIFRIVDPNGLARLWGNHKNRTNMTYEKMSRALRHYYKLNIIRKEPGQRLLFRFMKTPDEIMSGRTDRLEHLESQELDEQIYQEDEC
Summary of the method: as §1

| Sequence | binding signal [1] | binding signal [2] | binding signal [3] | binding signal [4] | binding signal [5] | binding signal [6] | binding signal [7] | binding signal [8] |
| --- | --- | --- | --- | --- | --- | --- | --- | --- |
| TGCTAG | 1.21 fold enrichment (6-mer frequency, TF over GST control) | 1.29 fold enrichment (6-mer frequency, TF over GST control) | 1.04 fold enrichment (6-mer frequency, TF over GST control) | 1.09 fold enrichment (6-mer frequency, TF over GST control) | 1.16 fold enrichment (6-mer frequency, TF over GST control) | 1.09 fold enrichment (6-mer frequency, TF over GST control) | 1.13 fold enrichment (6-mer frequency, TF over GST control) | 1.05 fold enrichment (6-mer frequency, TF over GST control) |
| AACTGG | 1.18 fold enrichment (6-mer frequency, TF over GST control) | 1.23 fold enrichment (6-mer frequency, TF over GST control) | 1.3 fold enrichment (6-mer frequency, TF over GST control) | 1.23 fold enrichment (6-mer frequency, TF over GST control) | 1.23 fold enrichment (6-mer frequency, TF over GST control) | 1.26 fold enrichment (6-mer frequency, TF over GST control) | 1.29 fold enrichment (6-mer frequency, TF over GST control) | 1.31 fold enrichment (6-mer frequency, TF over GST control) |
| AATTCG | 1.38 fold enrichment (6-mer frequency, TF over GST control) | 1.38 fold enrichment (6-mer frequency, TF over GST control) | 1.23 fold enrichment (6-mer frequency, TF over GST control) | 1.25 fold enrichment (6-mer frequency, TF over GST control) | 1.32 fold enrichment (6-mer frequency, TF over GST control) | 1.2 fold enrichment (6-mer frequency, TF over GST control) | 1.29 fold enrichment (6-mer frequency, TF over GST control) | 1.24 fold enrichment (6-mer frequency, TF over GST control) |
| TTCTCC | 1.53 fold enrichment (6-mer frequency, TF over GST control) | 1.58 fold enrichment (6-mer frequency, TF over GST control) | 1.53 fold enrichment (6-mer frequency, TF over GST control) | 1.52 fold enrichment (6-mer frequency, TF over GST control) | 1.46 fold enrichment (6-mer frequency, TF over GST control) | 1.51 fold enrichment (6-mer frequency, TF over GST control) | 1.5 fold enrichment (6-mer frequency, TF over GST control) | 1.48 fold enrichment (6-mer frequency, TF over GST control) |
| TCCATT | 1.23 fold enrichment (6-mer frequency, TF over GST control) | 1.22 fold enrichment (6-mer frequency, TF over GST control) | 1.28 fold enrichment (6-mer frequency, TF over GST control) | 1.2 fold enrichment (6-mer frequency, TF over GST control) | 1.26 fold enrichment (6-mer frequency, TF over GST control) | 1.2 fold enrichment (6-mer frequency, TF over GST control) | 1.37 fold enrichment (6-mer frequency, TF over GST control) | 1.29 fold enrichment (6-mer frequency, TF over GST control) |
| GCCCTA | 1.21 fold enrichment (6-mer frequency, TF over GST control) | 1.17 fold enrichment (6-mer frequency, TF over GST control) | 1.22 fold enrichment (6-mer frequency, TF over GST control) | 1.21 fold enrichment (6-mer frequency, TF over GST control) | 1.12 fold enrichment (6-mer frequency, TF over GST control) | 1.11 fold enrichment (6-mer frequency, TF over GST control) | 1.18 fold enrichment (6-mer frequency, TF over GST control) | 1.17 fold enrichment (6-mer frequency, TF over GST control) |
| TTAAAC | 1.39 fold enrichment (6-mer frequency, TF over GST control) | 1.36 fold enrichment (6-mer frequency, TF over GST control) | 1.2 fold enrichment (6-mer frequency, TF over GST control) | 1.18 fold enrichment (6-mer frequency, TF over GST control) | 1.14 fold enrichment (6-mer frequency, TF over GST control) | 1.18 fold enrichment (6-mer frequency, TF over GST control) | 1.23 fold enrichment (6-mer frequency, TF over GST control) | 1.3 fold enrichment (6-mer frequency, TF over GST control) |
